Data from PubChem BioAssay AID1159580 (chemical genetic matrix, 2015).
Where “and” joins values, the source holds several entries; their conditions need not be identical. Equal values may be shown once. Out of some 5,500 compounds screened, about 2,000 (36%) were called active. Roughly 18% stayed inconclusive and do not appear here. Rule as the data show it: active = normalized growth mostly below about 0.91 (no sharp cut-off); inconclusive = no clear call, values can overlap the other calls; inactive = mostly above about 0.92. The list shows a part of the results.

Assay: chemical genetic growth profiling, strain panel (AID 1159580);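 also: tested at 20 µM; growth read once vehicle control cultures reached saturation at 30 °C; 1 = growth at the plate median or of vehicle wells; lower values mean less growth of the strain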
Details: S. cerevisiae deletion strains, growth OD

Measured: normalized growth

O=C(O[C@@H]1Cc2c(O)cc(O)cc2O[C@@H]1c1cc(O)c(O)c(O)c1)c1cc(O)c(O)c(O)c1
inactive: locus YBR021W, strain FUR4, stronger effect = lower value 1.01 | locus YBR171W, strain sec66, stronger effect = lower value 0.976 | locus YCL016C, strain dcc1, stronger effect = lower value 0.934 | locus YCL069W, strain vba3, stronger effect = lower value 0.94 | locus YCR088W, strain abp1, stronger effect = lower value 1.01 | locus YDL005C, strain med2, stronger effect = lower value 0.994 | locus YDL040C, strain nat1, stronger effect = lower value 0.979 | locus YDL185W, strain tfp1, stronger effect = lower value 0.994 | locus YDR001C, strain nth1, stronger effect = lower value 1 | locus YDR101C, strain arx1, stronger effect = lower value 0.966 | locus YDR159W, strain sac3, stronger effect = lower value 1.02 | locus YDR195W, strain ref2 0.905 | locus YDR318W, strain mcm21, stronger effect = lower value 0.951 | locus YDR392W, strain spt3, stronger effect = lower value 0.931 | locus YEL061C, strain CIN8 (second series), stronger effect = lower value 0.982 | locus YER016W, strain bim1, stronger effect = lower value 0.978 | locus YER110C, stronger effect = lower value 1.03 | locus YER155C, strain BEM2 (second series), stronger effect = lower value 0.893 | locus YER155C, strain BEM2, stronger effect = lower value 0.955 | locus YGL078C, strain dbp3, stronger effect = lower value 1.01 | locus YGL167C, strain pmr1, stronger effect = lower value 0.981 | locus YGL227W, strain vid30, stronger effect = lower value 1.02 | locus YGL240W, strain doc1, stronger effect = lower value 0.961 | locus YGR078C, strain PAC10, stronger effect = lower value 0.865 | locus YGR252W, strain gcn5, stronger effect = lower value 0.864 | locus YHR079C, strain IRE1 (second series), stronger effect = lower value 0.999 | locus YHR079C, strain IRE1, stronger effect = lower value 1.03 | locus YHR094C, strain hxt1, stronger effect = lower value 1.01 | locus YIL125W, strain kgd1, stronger effect = lower value 1 | locus YIR030C, strain dcg1, stronger effect = lower value 0.999 | locus YJL092W, strain hpr5, stronger effect = lower value 0.986 | locus YJL115W, strain asf1, stronger effect = lower value 0.988 | locus YJL129C, strain trk1, stronger effect = lower value 1.02 | locus YJL154C, strain vps35, stronger effect = lower value 0.992 | locus YJL168C, strain set2, stronger effect = lower value 0.998 | locus YJR066W, strain TOR1, stronger effect = lower value 0.936 | locus YKL009W, strain mrt4, stronger effect = lower value 1.04 | locus YKL068W, stronger effect = lower value 1 | locus YKL085W, strain MDH1 (second series), stronger effect = lower value 1.01 | locus YKL085W, strain MDH1, stronger effect = lower value 1.01 | locus YKL160W, strain elf1, stronger effect = lower value 0.936 | locus YKR001C, strain vps1, stronger effect = lower value 0.914 | locus YKR026C, strain gcn3, stronger effect = lower value 0.998 | locus YKR091W, strain srl3, stronger effect = lower value 0.996 | locus YLL041C, strain sdh2, stronger effect = lower value 0.962 | locus YLR102C, strain apc9, stronger effect = lower value 1.04 | locus YLR113W, strain HOG1, stronger effect = lower value 1.06 | locus YLR262C, strain YPT6, stronger effect = lower value 0.664 | locus YLR384C, strain iki3, stronger effect = lower value 0.94 | locus YML032C, strain rad52, stronger effect = lower value 1.01 | locus YML120C, strain ndi1, stronger effect = lower value 0.967 | locus YML124C, strain tub3, stronger effect = lower value 1 | locus YMR078C, strain ctf18, stronger effect = lower value 1.01 | locus YMR125W, strain sto1, stronger effect = lower value 1.07 | locus YMR129W, stronger effect = lower value 0.973 | locus YNL183C, strain NPR1, stronger effect = lower value 0.968 | locus YNL248C, strain rpa49, stronger effect = lower value 0.952 | locus YNL250W, strain rad50, stronger effect = lower value 1.02 | locus YNL271C, strain bni1, stronger effect = lower value 1 | locus YNL298W, strain CLA4, stronger effect = lower value 1 | locus YNL307C, strain MCK1, stronger effect = lower value 0.99 | locus YNL322C, strain KRE1 (second series), stronger effect = lower value 1.04 | locus YNR049C, strain mso1, stronger effect = lower value 0.986 | locus YOL012C, strain htz1 0.219 | locus YOL147C, strain pex11, stronger effect = lower value 0.97 | locus YOR136W, strain idh2, stronger effect = lower value 0.966 | locus YOR144C, strain elg1, stronger effect = lower value 0.971 | locus YOR231W, strain MKK1, stronger effect = lower value 1.02 | locus YOR290C, strain snf2, stronger effect = lower value 0.894 | locus YOR316C, strain cot1, stronger effect = lower value 1.02 | locus YPL078C, strain atp4, stronger effect = lower value 0.947 | locus YPL240C, strain hsp82, stronger effect = lower value 0.98 | locus YPL256C, strain CLN2, stronger effect = lower value 1.05 | locus YPR119W, strain clb2, stronger effect = lower value 1.02 | locus YPR141C, strain kar3, stronger effect = lower value 0.995 | locus YPR163C, strain tif3, stronger effect = lower value 1.01 | locus YPR167C, strain met16, stronger effect = lower value 0.951
0.798 (active) and 1.02 (inactive): locus YHR030C, strain SLT2, stronger effect = lower value
active: locus YAL021C, strain ccr4, stronger effect = lower value 0.284 | locus YAL026C, strain drs2, stronger effect = lower value 0.781 | locus YAL030W, strain snc1, stronger effect = lower value 0.874 | locus YBL061C, strain skt5, stronger effect = lower value 0.77 | locus YBR009C, strain hhf1, stronger effect = lower value 0.823 | locus YBR023C, strain chs3, stronger effect = lower value 0.746 | locus YBR229C, strain ROT2, stronger effect = lower value 0.889 | locus YBR231C, strain swc5, stronger effect = lower value 0.688 | locus YBR279W, strain paf1, stronger effect = lower value 0.821 | locus YCL011C, strain gbp2, stronger effect = lower value 0.855 | locus YCL029C, strain bik1, stronger effect = lower value 0.866 | locus YCL061C, strain MRC1, stronger effect = lower value 0.913 | locus YDL035C, strain GPR1, stronger effect = lower value 0.333 | locus YDL074C, strain BRE1, stronger effect = lower value 0.576 | locus YDL101C, strain DUN1, stronger effect = lower value 0.385 | locus YDL192W, strain arf1, stronger effect = lower value 0.872 | locus YDR069C, strain doa4, stronger effect = lower value 0.413 | locus YDR137W, strain rgp1, stronger effect = lower value 0.839 | locus YDR162C, strain NBP2, stronger effect = lower value 0.14 | locus YDR297W, strain sur2, stronger effect = lower value 0.832 | locus YDR334W, strain swr1, stronger effect = lower value 0.837 | locus YDR335W, strain msn5, stronger effect = lower value 0.879 | locus YDR388W, stronger effect = lower value 0.929 | locus YDR502C, strain sam2, stronger effect = lower value 0.855 | locus YEL003W, strain gim4, stronger effect = lower value 0.85 | locus YEL037C, strain rad23, stronger effect = lower value 0.905 | locus YER015W, strain faa2, stronger effect = lower value 0.682 | locus YER111C, strain swi4, stronger effect = lower value 0.845 | locus YER167W, strain BCK2, stronger effect = lower value 0.801 | locus YFR010W, strain ubp6, stronger effect = lower value 0.865 | locus YGL086W, strain mad1, stronger effect = lower value 0.776 | locus YGL173C, strain kem1, stronger effect = lower value 0.567 | locus YGL248W, strain PDE1, stronger effect = lower value 0.536 | locus YGL253W, strain hxk2, stronger effect = lower value 0.794 | locus YGR135W, strain pre9, stronger effect = lower value 0.861 | locus YHR013C, strain ard1, stronger effect = lower value 0.663 | locus YHR027C, strain rpn1, stronger effect = lower value 0.52 | locus YHR129C, strain ARP1, stronger effect = lower value 0.586 | locus YHR142W, strain chs7, stronger effect = lower value 0.749 | locus YHR200W, strain rpn10, stronger effect = lower value 0.855 | locus YIL066C, strain RNR3, stronger effect = lower value 0.176 | locus YIL073C, strain SPO22, stronger effect = lower value 0.226 | locus YJL095W, strain BCK1 (second series), stronger effect = lower value 0.882 | locus YJL134W, strain LCB3, stronger effect = lower value 0.914 | locus YJL164C, strain tpk1, stronger effect = lower value 0.808 | locus YJL166W, strain qcr8, stronger effect = lower value 0.744 | locus YJL187C, strain SWE1 (second series), stronger effect = lower value 0.29 | locus YJL187C, strain SWE1, stronger effect = lower value 0.837 | locus YJR043C, strain POL32, stronger effect = lower value 0.317 | locus YJR075W, strain HOC1, stronger effect = lower value 0.704 | locus YKL190W, strain CNB1, stronger effect = lower value 0.26 | locus YLL001W, strain dnm1, stronger effect = lower value 0.897 | locus YLL026W, stronger effect = lower value 0.899 | locus YLR027C, strain aat2, stronger effect = lower value 0.829 | locus YLR039C, strain RIC1, stronger effect = lower value 0.331 | locus YLR058C, strain SHM2, stronger effect = lower value 0.373 | locus YLR221C, strain rsa3, stronger effect = lower value 0.87 | locus YLR258W, strain gsy2, stronger effect = lower value 0.898 | locus YLR262C, strain YPT6 (second series), stronger effect = lower value 0.835 | locus YLR268W, strain sec22, stronger effect = lower value 0.832 | locus YLR320W, strain mms22, stronger effect = lower value 0.877 | locus YLR330W, strain CHS5, stronger effect = lower value 0.776 | locus YLR342W, strain FKS1 (second series), stronger effect = lower value 0.297 | locus YLR342W, strain FKS1, stronger effect = lower value 0.649 | locus YLR357W, strain rsc2, stronger effect = lower value 0.704 | locus YLR370C, strain arc18, stronger effect = lower value 0.89 | locus YLR371W, strain rom2, stronger effect = lower value 0.677 | locus YLR418C, strain cdc73, stronger effect = lower value 0.625 | locus YML016C, strain PPZ1, stronger effect = lower value 0.114 | locus YMR058W, strain fet3, stronger effect = lower value 0.174 | locus YMR205C, strain PFK2, stronger effect = lower value 0.821 | locus YMR223W, strain ubp8, stronger effect = lower value 0.887 | locus YMR231W, strain pep5, stronger effect = lower value 0.496 | locus YMR307W, strain GAS1, stronger effect = lower value 0.429 | locus YNL067W, strain RPL9B, stronger effect = lower value 0.692 | locus YNL071W, strain lat1, stronger effect = lower value 0.878 | locus YNL128W, strain TEP1, stronger effect = lower value 0.13 | locus YNL153C, strain GIM3, stronger effect = lower value 0.665 | locus YNL209W, strain ssb2, stronger effect = lower value 0.44 | locus YNL233W, strain BNI4, stronger effect = lower value 0.651 | locus YNL322C, strain KRE1, stronger effect = lower value 0.26 | locus YNR052C, strain pop2, stronger effect = lower value 0.861 | locus YOL006C, strain TOP1, stronger effect = lower value 0.324 | locus YOR001W, strain rrp6, stronger effect = lower value 0.875 | locus YOR061W, strain CKA2, stronger effect = lower value 0.484 | locus YOR069W, strain VPS5, stronger effect = lower value 0.526 | locus YOR070C, strain gyp1, stronger effect = lower value 0.767 | locus YOR080W, strain dia2, stronger effect = lower value 0.754 | locus YOR083W, strain WHI5, stronger effect = lower value 0.882 | locus YOR106W, strain vam3, stronger effect = lower value 0.316 | locus YOR184W, strain ser1, stronger effect = lower value 0.808 | locus YOR265W, strain rbl2, stronger effect = lower value 0.912 | locus YOR270C, strain vph1, stronger effect = lower value 0.499 | locus YPL051W, strain arl3, stronger effect = lower value 0.539 | locus YPL055C, strain LGE1, stronger effect = lower value 0.249 | locus YPL106C, strain sse1, stronger effect = lower value 0.762 | locus YPL241C, strain CIN2, stronger effect = lower value 0.741 | strain wtn01, stronger effect = lower value 0.832
0.148 (active) and 1.01 (inactive): locus YJL095W, strain BCK1, stronger effect = lower value
